Results from PubChem BioAssay (NCATS).
Records with an inconclusive call do not appear. Calls of active or inactive are those of the source. Unless noted, calls come from the whole dose curve; as a rule, active = well fitted curve in the direction sought with a large enough effect; inconclusive = small, poorly fitted or top-dose-only effect, or another doubt; inactive = no such curve, though single readings can be large; an effect the other way counts as inactive or inconclusive.

How the values were obtained:
[1] = AP1 Signaling Pathway (AID 357; active = well fitted curve in either direction with a large enough effect, not every such curve was filed as active;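 note: ME-180 reporter cells stimulated with EGF at its EC50 level; % is set by controls: 0 for no effect and ±100 for the full control effect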)
In short: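 Beta-lactamase reporter under AP-1 response element, ME-180 background. Stimulus: EC50 EGF. Compound exposure 5 h, 37 °C. Detection: CCF4, 2.5 h RT, 460/530 nm. Values: AC50 from titration.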

[2] = target: Cytochrome P450 1A2 (Homo sapiens) (UniProt P05177); experiment: p450-cyp1a2 (AID 410; calls by dose curve;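 note: -100% = full effect of reference inhibitor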)
Sequence of Cytochrome P450 1A2 (Homo sapiens) (P05177 whole entry, looked up): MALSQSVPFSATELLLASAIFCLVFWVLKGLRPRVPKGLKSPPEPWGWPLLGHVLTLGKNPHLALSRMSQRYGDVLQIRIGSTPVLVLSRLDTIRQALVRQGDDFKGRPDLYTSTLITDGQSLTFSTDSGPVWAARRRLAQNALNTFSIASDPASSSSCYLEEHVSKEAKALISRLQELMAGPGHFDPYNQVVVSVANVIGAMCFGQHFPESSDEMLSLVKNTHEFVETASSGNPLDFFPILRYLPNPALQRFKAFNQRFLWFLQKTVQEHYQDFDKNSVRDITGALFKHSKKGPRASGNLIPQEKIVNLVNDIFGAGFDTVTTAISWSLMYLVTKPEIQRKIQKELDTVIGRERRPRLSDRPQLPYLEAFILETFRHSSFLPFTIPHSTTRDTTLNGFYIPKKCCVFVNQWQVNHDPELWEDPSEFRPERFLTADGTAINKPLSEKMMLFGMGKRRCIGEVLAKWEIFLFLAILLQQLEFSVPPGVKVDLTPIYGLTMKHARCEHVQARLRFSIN
In short: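 Human CYP1A2 (20nM) demethylated Luciferin-ME at its Km (100uM) in 100mM KPO4. After 10 min compound preincubation, NADPH regeneration ran the reaction 60 min at room temperature. Luciferin was read by luminescence, normalized to 57 uM furafylline.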

[3] = NFAT Signaling Pathway (AID 444; active = well fitted curve in either direction with a large enough effect, not every such curve was filed as active;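 note: carbachol stimulus at about its EC50 of 1 µM final; % is set by controls: 0 for no effect and ±100 for the full control effect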); conditions: Jurkat NFAT-bla M1, carbachol, beta-lactamase ratio, 5 h; at 17.2 µM (top of the series) unless noted
In short: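 Jurkat cells with NFAT-driven β-lactamase reporter and co-expressed M1 receptor, stimulated with carbachol (final 1 uM, ~EC50), compound titration, 5 h at 37 °C. CCF4 loaded 1 h at RT; 460/530 nm ratio gave %activity and AC50.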

[4] = Stat Signaling Pathway (AID 446; active = well fitted curve in either direction with a large enough effect, not every such curve was filed as active;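 note: ME-180 cervical cancer cells given 40 pM IL-6 alongside compound; SIE-controlled beta-lactamase reporter measured as 460/530 nm FRET emission ratio; % is set by controls: 0 for no effect and ±100 for the full control effect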)
In short: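 ME-180 cells carrying a SIE-driven beta-lactamase reporter are stimulated with 40 pM IL-6 for 5 h at 37C in the presence of compound. The 460/530 nm FRET substrate ratio is read after 2.5 h at RT. Data are normalised to 300 pM IL-6 and to 125 nM JAK inhibitor controls.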

[5] = target: Glucocorticoid receptor (Homo sapiens) (UniProt P04150); experiment: GR-GFP Redistribution (AID 450;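 active = compounds whose dose series gives a full or clear partial fitted curve of increased nuclear translocation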; note: potency is the fitted concentration of half-maximal effect); conditions: U2OS GR-GFP nuclear translocation, laser cytometry, 2 h
Sequence of Glucocorticoid receptor (Homo sapiens) (P04150 whole entry, looked up, the tested form may be a part): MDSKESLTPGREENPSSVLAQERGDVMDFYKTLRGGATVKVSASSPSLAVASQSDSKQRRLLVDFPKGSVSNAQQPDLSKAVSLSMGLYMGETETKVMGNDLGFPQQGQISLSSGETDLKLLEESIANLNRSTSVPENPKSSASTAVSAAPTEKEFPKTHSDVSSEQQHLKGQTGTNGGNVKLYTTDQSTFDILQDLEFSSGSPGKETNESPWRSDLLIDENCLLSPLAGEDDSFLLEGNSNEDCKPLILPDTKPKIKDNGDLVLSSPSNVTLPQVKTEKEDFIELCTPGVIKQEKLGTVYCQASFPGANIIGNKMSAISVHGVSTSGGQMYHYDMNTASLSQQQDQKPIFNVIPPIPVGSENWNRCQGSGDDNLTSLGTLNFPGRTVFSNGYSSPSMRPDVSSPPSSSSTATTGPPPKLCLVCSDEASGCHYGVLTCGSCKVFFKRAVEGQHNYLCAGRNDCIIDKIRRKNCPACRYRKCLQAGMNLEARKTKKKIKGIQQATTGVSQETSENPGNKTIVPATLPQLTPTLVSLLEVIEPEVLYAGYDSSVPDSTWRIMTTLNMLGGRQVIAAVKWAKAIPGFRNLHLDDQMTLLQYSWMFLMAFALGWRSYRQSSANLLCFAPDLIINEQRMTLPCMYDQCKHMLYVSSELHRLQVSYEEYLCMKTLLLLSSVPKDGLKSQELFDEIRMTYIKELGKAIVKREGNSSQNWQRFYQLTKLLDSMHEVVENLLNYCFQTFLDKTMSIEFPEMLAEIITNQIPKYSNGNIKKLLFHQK

[6] = target: Glucocorticoid receptor (Homo sapiens) (UniProt P04150); experiment: GR-EFC Redistribution (AID 451; calls by dose curve; note: potency is the fitted concentration of half-maximal effect); conditions: CHO-K1 GR-EFC translocation, beta-gal luminescence, 2 h
In short: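 CHO-K1 cells expressing nuclear EA and GR-ED fragments of b-gal; compounds titrated up to 46 uM final, 2 h at 37 C. GR nuclear translocation read as complemented b-gal luminescence after 1 h RT detection.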

[7] = target: Mitogen-activated protein kinase 10 (Mus musculus) (UniProt Q61831); experiment: JNK3 AlphaScreen Assay (AID 530; active = well fitted curve in either direction with a large enough effect, not every such curve was filed as active;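 note: kinase came from lysate of stimulated human HepG2 cells; signal reports phosphorylation of biotinylated GST-cJun 1-79 at Ser73 with 10 µM ATP; % is set by controls: 0 for no effect and ±100 for the full control effect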)
In short: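 qHTS format: compounds tested as titrations against IL-1beta/TNF-alpha-activated HepG2 lysate JNK3 with biotin-GST-cJun substrate and 10 uM ATP at room temperature. Loss of anti-phospho-cJun AlphaScreen signal indicates inhibition.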

[8] = target: 3',5'-cyclic-AMP phosphodiesterase 4B (Homo sapiens) (UniProt Q07343); experiment: qHTS Assay for Inhibitors of PDE-IV (AID 607; active = well fitted activation curve with a large enough effect in the main read-out, with a control signal flat, not every such curve was filed as active; note: % of control where 0% means no effect)
Sequence of 3',5'-cyclic-AMP phosphodiesterase 4B (Homo sapiens) (Q07343 whole entry, looked up): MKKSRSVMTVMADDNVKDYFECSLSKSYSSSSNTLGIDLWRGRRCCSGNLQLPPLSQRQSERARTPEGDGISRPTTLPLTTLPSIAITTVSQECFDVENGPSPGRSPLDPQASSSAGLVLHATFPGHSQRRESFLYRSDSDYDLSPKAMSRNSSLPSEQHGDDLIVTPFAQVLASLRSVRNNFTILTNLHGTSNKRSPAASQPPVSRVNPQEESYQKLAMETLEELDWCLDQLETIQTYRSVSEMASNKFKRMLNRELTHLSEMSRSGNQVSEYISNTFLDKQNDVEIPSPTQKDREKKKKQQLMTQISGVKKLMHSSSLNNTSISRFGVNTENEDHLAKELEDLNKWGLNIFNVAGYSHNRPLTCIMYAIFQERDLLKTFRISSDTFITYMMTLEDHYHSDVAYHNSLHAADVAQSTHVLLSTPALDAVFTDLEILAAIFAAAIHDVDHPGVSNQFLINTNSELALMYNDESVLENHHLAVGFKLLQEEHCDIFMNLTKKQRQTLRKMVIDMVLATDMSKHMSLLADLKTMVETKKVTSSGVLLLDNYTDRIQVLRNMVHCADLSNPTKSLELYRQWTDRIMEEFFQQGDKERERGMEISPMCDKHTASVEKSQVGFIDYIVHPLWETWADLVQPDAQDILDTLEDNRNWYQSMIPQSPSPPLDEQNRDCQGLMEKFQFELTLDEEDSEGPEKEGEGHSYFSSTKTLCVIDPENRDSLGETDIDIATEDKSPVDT
In short: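 HEK293 ACTOne cells with CNG channel (1000/well), endogenous PDE4; membrane potential dye, compounds up to 22.9 uM final. Fluorescence Ex 535/Em 590; RO 20-1724 (100 uM final) as reference.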

[9] = qHTS Assay for Lipid Storage Modulators (AID 1519; calls by dose curve); conditions: Drosophila S3 cells, BODIPY lipid droplet/cell ratio, laser cytometry, cells loaded with oleic acid; for activity change, negative = inhibition: at 25.7 µM (top of the series)
In short: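 Cells seeded at 5,000 per well were treated with compounds over a concentration series and loaded with oleic acid (400 uM, as added). Lipid droplet fluorescence (488 nm excitation, 500-530 nm channel) was read by laser-scanning cytometry and normalized to 20 uM Triacsin C.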

[10] = target: ATP-dependent 6-phosphofructokinase (Trypanosoma brucei brucei) (UniProt O15648); experiment: qHTS Assay to Find Inhibitors of T. brucei phosphofructokinase: hit validation (AID 492961); note: % is set by controls: 0 for no effect and ±100 for the full control effect
Sequence of ATP-dependent 6-phosphofructokinase (Trypanosoma brucei brucei) (O15648 whole entry, looked up): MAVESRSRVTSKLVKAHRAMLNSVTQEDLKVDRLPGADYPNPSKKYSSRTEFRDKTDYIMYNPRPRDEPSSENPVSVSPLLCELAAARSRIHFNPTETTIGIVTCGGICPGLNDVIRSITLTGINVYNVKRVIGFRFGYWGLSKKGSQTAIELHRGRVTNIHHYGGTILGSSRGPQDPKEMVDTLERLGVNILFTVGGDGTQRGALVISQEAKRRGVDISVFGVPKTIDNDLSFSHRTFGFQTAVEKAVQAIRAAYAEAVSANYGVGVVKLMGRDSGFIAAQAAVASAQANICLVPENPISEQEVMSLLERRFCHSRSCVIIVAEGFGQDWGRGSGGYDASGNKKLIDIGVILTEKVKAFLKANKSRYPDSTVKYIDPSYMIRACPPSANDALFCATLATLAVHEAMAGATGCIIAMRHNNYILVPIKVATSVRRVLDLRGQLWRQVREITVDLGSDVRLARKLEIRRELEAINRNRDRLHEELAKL
In short: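 Luminescence from ADP-Glo reports ADP generated as T. brucei PFK (1.25 nM) phosphorylates 0.5 mM fructose-6-phosphate using 0.1 mM ATP. Reactions ran 45 min at room temperature, pH 8.0.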

[11] = target: Ubiquitin carboxyl-terminal hydrolase 1 (Homo sapiens) (UniProt O94782); experiment: Inhibitors of USP1/UAF1: Pilot qHTS (AID 504865);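 note: rhodamine fluorescence freed from ubiquitin-rhodamine substrate followed over time; top concentration of the series differs between compounds; % is set by controls: 0 for no effect and ±100 for the full control effect; nearly all actives have a fitted effect of over 35% in size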
Sequence of Ubiquitin carboxyl-terminal hydrolase 1 (Homo sapiens) (O94782 whole entry, looked up): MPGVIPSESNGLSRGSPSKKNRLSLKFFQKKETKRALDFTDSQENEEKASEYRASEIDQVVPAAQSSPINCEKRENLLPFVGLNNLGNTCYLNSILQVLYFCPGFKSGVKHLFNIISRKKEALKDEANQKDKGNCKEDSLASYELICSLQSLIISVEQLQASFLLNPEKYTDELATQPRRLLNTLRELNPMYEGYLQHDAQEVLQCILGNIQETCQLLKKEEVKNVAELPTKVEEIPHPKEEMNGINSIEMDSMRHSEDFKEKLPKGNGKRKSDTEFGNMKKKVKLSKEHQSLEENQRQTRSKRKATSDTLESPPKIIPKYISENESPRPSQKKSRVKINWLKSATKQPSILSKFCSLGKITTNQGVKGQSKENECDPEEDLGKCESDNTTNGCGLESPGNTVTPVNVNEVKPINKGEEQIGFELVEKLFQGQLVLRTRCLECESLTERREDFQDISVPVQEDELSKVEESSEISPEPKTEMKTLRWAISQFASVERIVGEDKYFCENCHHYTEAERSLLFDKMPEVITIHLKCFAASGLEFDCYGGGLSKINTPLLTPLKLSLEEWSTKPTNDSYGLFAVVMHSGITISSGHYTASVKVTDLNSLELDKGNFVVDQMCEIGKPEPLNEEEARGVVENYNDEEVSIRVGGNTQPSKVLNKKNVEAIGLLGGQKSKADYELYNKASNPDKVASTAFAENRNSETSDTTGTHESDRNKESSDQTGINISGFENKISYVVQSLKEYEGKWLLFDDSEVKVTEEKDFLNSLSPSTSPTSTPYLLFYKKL
In short: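 In 50mM HEPES pH 7.8 containing 0.5mM EDTA, 1mM TCEP, 0.1 mg/ml BSA and 0.01% Tween-20, 1nM USP1/UAF1 is exposed to compound for 15 min, then Ub-Rho (150nM final) is added and fluorescence is read over time.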

[12] = target: Luciferin 4-monooxygenase (Photinus pyralis) (UniProt P08659); experiment: Biochemical firefly luciferase enzyme assay for NPC (AID 624030);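 note: purified P. pyralis luciferase at 10 nM with luciferin and ATP substrate; 0% = DMSO and -100% = full luciferase inhibition by PTC124 control; nearly all actives have a fitted effect of over 70% in size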
Sequence of Luciferin 4-monooxygenase (Photinus pyralis) (P08659 whole entry, looked up): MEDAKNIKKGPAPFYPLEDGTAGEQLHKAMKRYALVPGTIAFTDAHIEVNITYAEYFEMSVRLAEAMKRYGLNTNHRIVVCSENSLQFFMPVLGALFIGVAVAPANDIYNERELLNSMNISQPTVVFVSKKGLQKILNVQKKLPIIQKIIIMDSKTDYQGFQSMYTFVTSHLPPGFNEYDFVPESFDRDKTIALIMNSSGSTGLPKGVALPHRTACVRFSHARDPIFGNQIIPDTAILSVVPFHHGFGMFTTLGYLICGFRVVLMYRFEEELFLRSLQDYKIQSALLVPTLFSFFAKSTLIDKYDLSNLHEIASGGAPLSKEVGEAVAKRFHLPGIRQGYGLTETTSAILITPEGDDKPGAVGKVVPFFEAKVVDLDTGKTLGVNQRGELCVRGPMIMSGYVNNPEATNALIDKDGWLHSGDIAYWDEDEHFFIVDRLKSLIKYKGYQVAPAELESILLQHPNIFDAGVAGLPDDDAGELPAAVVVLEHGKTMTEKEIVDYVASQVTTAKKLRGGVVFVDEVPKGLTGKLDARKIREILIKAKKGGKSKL
In short: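 Purified P. pyralis luciferase at 10 nM in 50 mM Tris Acetate (final), luminescence read within 5 minutes of enzyme addition to compounds. Activity normalised to PTC124 versus DMSO; concentration-response curves classed by r2, magnitude and activity.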

[13] = S16 Schwann cell viability assay (CellTiter-Glo assay) (AID 624031);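 note: cellular ATP luminescence as a viability measure; plate controls were DMSO-treated cells for no effect and cell-free wells for full effect; nearly all actives have a fitted effect of over 70% in size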
In short: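 Luminescent ATP read-out (CellTiter-Glo) after 24 h compound exposure of native S16 rat Schwann cells at 37 °C. Signals were normalized between cell-free wells and DMSO-treated cells, set as 0% activity.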

[14] = qHTS profiling for inhibitors of Plasmodium falciparum proliferation (AID 504749); note: potency is the fitted concentration of half-maximal effect;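 for activity, negative = inhibition: 0% = DMSO vehicle and full inhibition = artemisinin control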; for all read-outs here: nearly all actives have a fitted effect of over 60% in size; conditions: P. falciparum in erythrocytes, SYBR Green DNA, 72 h; for activity, negative = inhibition: at 12.8 µM (top of the series)
In short: (§1)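 Readout was DNA-dye fluorescence from lysed cultures, ex 485/em 535 nm. Parasitized red cells had grown 72 h with compound; data scaled between 0.29 uM artemisinin and DMSO wells and corrected using vehicle-only plates.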

CP191 = experiment: as above; conditions: P. falciparum in erythrocytes, SYBR Green DNA, 72 h; series mostly up to 12.8 µM
In short: as §1

FAB9 = experiment: as above; conditions: P. falciparum in erythrocytes, SYBR Green DNA, 72 h; series mostly up to 12.8 µM
In short: as §1

JCK = experiment: as above; conditions: P. falciparum in erythrocytes, SYBR Green DNA, 72 h; series mostly up to 12.8 µM
In short: as §1

C2A = experiment: as above; conditions: P. falciparum in erythrocytes, SYBR Green DNA, 72 h; series mostly up to 12.8 µM
In short: as §1

CP250 = experiment: as above; conditions: P. falciparum in erythrocytes, SYBR Green DNA, 72 h; series mostly up to 12.8 µM
In short: as §1

SC27B = experiment: as above; conditions: P. falciparum in erythrocytes, SYBR Green DNA, 72 h; series mostly up to 12.8 µM
In short: as §1

[15] = measured here: cell count channel max response
[16] = measured here: lipid channel max response

COc1cc(N)c(Cl)cc1C(=O)N[C@H]1CCN(CCCOc2ccc(F)cc2)C[C@H]1OC
inactive: outcome [1] | Potency [2] | activity change, negative = inhibition [3] -12.4% | outcome [4] | Potency [5] > 20.6 µM | Potency [6] > 20.6 µM | Potency [7] | outcome [8] | activity change, negative = inhibition [9] 2.27% | outcome [10] | Potency [11] | Potency [12] | outcome [13] | Potency (FAB9) | Potency (JCK)
0.873%: max response [9, 16]
-1.69%: max response [9, 15]
active: Potency ([14]; parasite line A) 3.55 µM | Potency (CP191) 2 µM

O=C(NC[C@@H](O)CO)c1c(I)c(C(=O)NC[C@@H](O)CO)c(I)c(N(CCO)C(=O)CO)c1I
-1.01%: max response [9, 15]
inactive: outcome [1] | Potency [2] | activity change, negative = inhibition [3] -8.22% | outcome [4] | Potency [5] > 20.6 µM | Potency [6] > 20.6 µM | Potency [7] | outcome [8] | activity change, negative = inhibition [9] -2.29% | outcome [10] | Potency [12] | outcome [13] | activity, negative = inhibition ([14]; parasite line A) 7.51% | activity, negative = inhibition ([14]; parasite line B) 8.28% | Potency (C2A) | Potency (CP191) | Potency (CP250) | Potency (FAB9) | Potency (JCK) | Potency (SC27B)
-0.682%: max response [9, 16]

CN1CC[C@@]23c4ccccc4N[C@H]1[C@]21CCN(C)[C@@H]3Nc2ccccc21
-11.8%: max response [9, 16]
-9.01%: max response [9, 15]
inactive: outcome [1] | Potency [2] | activity change, negative = inhibition [3] -9.09% | outcome [4] | Potency [5] > 20.6 µM | Potency [6] > 20.6 µM | Potency [7] | outcome [8] | activity change, negative = inhibition [9] -2.36% | Potency [11]

NC(=O)c1ncn([C@H]2O[C@@H](CO)[C@@H](O)[C@@H]2O)n1
-8.81%: max response [9, 15]
-7.48%: max response [9, 16]
inactive: outcome [1] | Potency [2] | activity change, negative = inhibition [3] -18.7% | outcome [4] | Potency [5] > 20.6 µM | Potency [6] > 20.6 µM | Potency [7] | outcome [8] | activity change, negative = inhibition [9] 1.03% | Potency [11]

CC[C@@H]1OC(=O)[C@H](C)[C@H](O[C@@H]2C[C@](C)(OC)[C@H](O)[C@H](C)O2)[C@H](C)[C@H](O[C@@H]2O[C@@H](C)C[C@@H](N(C)C)[C@@H]2O)[C@](C)(O)C[C@H](C)C(=NOCOCCOC)[C@H](C)[C@H](O)[C@]1(C)O
inactive: outcome [1] | Potency [2] | activity change, negative = inhibition [3] -1.03% | outcome [4] | Potency [5] > 20.6 µM | Potency [6] > 20.6 µM | Potency [7] | outcome [8] | activity change, negative = inhibition [9] 0.83% | outcome [10] | Potency [12] | outcome [13] | activity, negative = inhibition ([14]; parasite line B) -20.4% | Potency (C2A) | Potency (CP250) | Potency (FAB9) | Potency (JCK) | Potency (SC27B)
-2.35%: max response [9, 15]
-1.19%: max response [9, 16]

O=C(O)[C@@H]1CCCNC1
-8.86%: max response [9, 15]
-11.3%: max response [9, 16]
inactive: outcome [1] | Potency [2] | activity change, negative = inhibition [3] -10.3% | outcome [4] | Potency [5] > 20.6 µM | Potency [6] > 20.6 µM | Potency [7] | outcome [8] | activity change, negative = inhibition [9] -1.28% | Potency [11]
